VACV Venus inh: vaccinia inhibition (Venus reporter). hit rate 0.46% among 330,000. Vaccinia virus Venus reporter expression, fluorescence. AID 720580. Potency, µM (series often up to 36.5 µM), inactives show at the top dose activity change, negative = inhibition, actives largely listed as inhibitors; calls by dose curve; tested in A549 cells; note: potency is the fitted concentration of half-maximal effect; nearly all actives have a fitted effect of over 30% in size
HCMV inh: blocks human cytomegalovirus replication; activity change, negative = inhibition, % at 57.5 µM; HFF cells, HCMV-luciferase reporter, 72 h; active compounds read low; hit rate 4.5% among 410,000; in the data active = activity change below about -60%; inconclusive = no clear call, values can overlap the other calls; inactive = above about -39%
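After 16 h attachment at 37C, HFF cells received test compound and HCMV-luciferase (1 PFU/cell); reporter luminescence read 72 h later, data normalized against buffer-only and known inhibitor Salinomycin.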
Sm TGR inh: S. mansoni TGR enzyme inhibition; hit rate 3% among 360,000; Q962Y6; Potency, µM (titrated, usually from 114 µM), without a hit: at the top dose activity change, negative = inhibition, actives largely listed as inhibitors; purified TGR, DTNB reduction, TNB absorbance 405 nm; note: potency is the fitted concentration of half-maximal effect; nearly all actives have a fitted effect of over 60% in size
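Kinetic colorimetric format: TGR-catalysed, NADPH-driven DTNB reduction monitored via TNB absorbance. Enzyme dispensed at 20 nM; compound exposure 15 min at room temperature before reaction start.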
HCV inhibitor: blocks hepatitis C virus; hit rate 3.4% among 340,000; Potency, µM (top dose mostly 41.8 µM), without a hit: at the top dose activity change, negative = inhibition, usual class: inhibitors; Huh7.5.1 HCVcc-Cre infection, luciferase reporter, 44 h; note: potency is the fitted concentration of half-maximal effect
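Infectious HCV cell culture screen: compound-treated cells (1,000/well, pre-plated 4 h) are infected with HCVcc-Cre at roughly 0.5 moi and grown 44 h. Infection is quantified by luciferase signal after 15 min substrate incubation at room temperature.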
VACV mCherry inh: inhibitors of vaccinia virus infection (mCherry reporter signal) | Vaccinia virus mCherry reporter infection, fluorescence | Potency, µM (top dose mostly 36.5 µM), inactives show top-dose activity change, negative = inhibition, actives largely listed as inhibitors | hit rate 0.63% among 310,000 | AID 720579; calls by dose curve; tested in A549 cells; note: potency is the fitted concentration of half-maximal effect; nearly all actives have a fitted effect of over 35% in size
FMDV antiviral: blocks foot and mouth disease virus; Potency, µM (doses to about 57.9 µM), inactives show top-dose activity change, negative = inhibition, most hits filed as inhibitors; FMDV antiviral cell-based qHTS; AID 1159524; hit rate 1.2% among 410,000; calls by dose curve; tested in HEK293T cells; note: read-out not given here; potency is the fitted concentration of half-maximal effect; nearly all actives have a fitted effect of over 45% in size
Active calls of the source: *. Sampled rows, rich in hits. Any-hit rate of the full collection: about 9.3%. Unless noted, calls come from the whole dose curve; as a rule, active = well fitted curve in the direction sought with a large enough effect; inconclusive = small, poorly fitted or top-dose-only effect, or another doubt; inactive = no such curve, though single readings can be large; an effect the other way counts as inactive or inconclusive. % is set by controls: 0 for no effect and ±100 for the full control effect.

Screening Cc1ccc(NC(=O)C2CCN(S(=O)(=O)c3cccc(C(F)(F)F)c3)CC2)nc1 returned VACV Venus inh -19%, HCMV inh -94*, Sm TGR inh 1%, HCV inhibitor inconclusive, VACV mCherry inh -2% and FMDV antiviral -18%.
For CC(NC(=O)c1ccccc1)C(=O)NNC(=O)c1ccccc1Cl (stereo unspecified) the results were HCMV inh -63*, Sm TGR inh 7%, HCV inhibitor 9% and FMDV antiviral -2%.
CCOc1cc(/C=N/O)cc(Cl)c1OC was read as VACV Venus inh -11%, HCMV inh -19, Sm TGR inh 0%, HCV inhibitor 11µM* and FMDV antiviral -11%.
Screening Oc1ccc(C[C@H]2CNC(=S)N2CC2CCCN2C[C@H](Cc2ccc(O)cc2)N2C[C@H](Cc3ccccc3)N(CC3CCCCCC3)C2=S)cc1 (stereo partly specified) returned VACV Venus inh inconclusive, HCMV inh -21, HCV inhibitor inconclusive, VACV mCherry inh inconclusive and FMDV antiviral -25%.
For CC1CCN(S(=O)(=O)c2ccc(NC(=O)c3ccccc3F)cc2)CC1 the results were VACV Venus inh -11%, HCMV inh -62*, Sm TGR inh 5%, HCV inhibitor inconclusive, VACV mCherry inh -14% and FMDV antiviral -27%.
`CCOC(=O)c1sc(NC(=O)CSc2n[nH]c(CC(C)C)n2)nc1C` gave VACV Venus inh -17%, HCMV inh -62*, Sm TGR inh -13%, HCV inhibitor inconclusive, VACV mCherry inh -18% and FMDV antiviral -6%.
For O=C(Nc1ccc(N2CCCCC2)cc1)c1ccc2ccccc2n1 the results were HCMV inh 12, Sm TGR inh -2%, HCV inhibitor 10µM* and FMDV antiviral -7%.
Screening COc1cc(OC)c(-c2nnc3n(CCc4ccccc4)c(=O)c4ccccc4n23)cc1OC returned HCMV inh 7, Sm TGR inh 4% and HCV inhibitor -10%.
Cc1ccc(-n2c(=O)c3cccnc3n2CC(=O)Nc2cccc(C)c2C)cc1 was read as VACV Venus inh -16%, HCMV inh -63*, Sm TGR inh 1%, VACV mCherry inh -18% and FMDV antiviral -13%.
Screening O=C(Nc1ccc(S(=O)(=O)N2CCCCCC2)cc1)c1[nH]ncc1[N+](=O)[O-] returned HCMV inh -87* and Sm TGR inh -19%.
COc1ccc(C2=CC(c3sccc3C)n3nnnc3N2)cc1 (stereo unspecified) was read as VACV Venus inh -17%, HCMV inh 65, Sm TGR inh 35µM*, HCV inhibitor inconclusive, VACV mCherry inh inactive and FMDV antiviral 25%.
O=C(c1sc2ccccc2c1Cl)N(Cc1ccco1)C1CCS(=O)(=O)C1 (stereo unspecified) was read as HCMV inh -7, Sm TGR inh 32µM*, HCV inhibitor 7% and FMDV antiviral -28%.
For CN(C)c1ccc(-c2csc(C(C)(O)c3ccc(F)c(F)c3)n2)cc1 (stereo unspecified) the results were VACV Venus inh -2%, HCMV inh -64*, VACV mCherry inh inactive and FMDV antiviral -19%.
`CC(=O)c1cccc(NC(=O)COc2ccc3oc(=O)cc(C)c3c2)c1` gave VACV Venus inh -5%, HCMV inh 10, Sm TGR inh 1%, HCV inhibitor 16µM*, VACV mCherry inh -12% and FMDV antiviral inconclusive.
For CCOC(=O)c1ccccc1NC(=O)Cn1c(=O)n(CCC(=O)N2CCc3ccccc3C2)c(=O)c2ccccc21 the results were VACV Venus inh -13%, HCMV inh -11, Sm TGR inh 3%, VACV mCherry inh -20% and FMDV antiviral -11%.
For Cc1cc(N2CCCCC2)nc2ccc(NC(=O)c3ccc(Br)o3)cc12 the results were VACV Venus inh -28%, HCMV inh -9, Sm TGR inh -26%, HCV inhibitor 4µM*, VACV mCherry inh inconclusive and FMDV antiviral 40µM*.
`CC(=O)N1CCN(C(=S)Nc2ccc(SC(F)F)cc2)CC1` gave VACV Venus inh 1%, HCMV inh -76*, Sm TGR inh 2%, HCV inhibitor 29%, VACV mCherry inh -4% and FMDV antiviral 81%.
`CCc1nc(Nc2ccc(F)cc2)c2oc3ccccc3c2n1` gave HCMV inh -23, Sm TGR inh -6%, HCV inhibitor 10µM* and FMDV antiviral inconclusive.
For O=C(c1ccc2c(=O)n(-c3ccccc3)c(=O)[nH]c2c1)N1CCCCC1 the results were VACV Venus inh -13%, HCMV inh -66*, Sm TGR inh 5%, HCV inhibitor -22% and VACV mCherry inh inactive.
Screening Cc1nn(CC(=O)Nc2ccc3c(c2)OCO3)c(C)c1Cl returned HCMV inh 17, Sm TGR inh -15%, HCV inhibitor 7% and FMDV antiviral 30%.
Cc1ccc(CN2CCN(Cc3ccccc3)CC2)cc1 was read as HCMV inh 22, Sm TGR inh 0%, HCV inhibitor 2% and FMDV antiviral -25%.
Screening Cc1ccc(NC(=O)Cn2cc(C(=O)C3CC3)c3ccccc32)c(C)c1 returned VACV Venus inh -9%, HCMV inh -13, Sm TGR inh 1%, HCV inhibitor 15%, VACV mCherry inh -6% and FMDV antiviral inconclusive.
Nc1ncnc2[nH]c(=O)[nH]c12 was read as VACV Venus inh -11%, VACV mCherry inh -16% and FMDV antiviral 1%.
`COc1ccc(CCN(C)C(=O)CCCN2C(=O)c3cccc4cccc(c34)C2=O)cc1OC` gave VACV Venus inh -25%, HCMV inh -34, Sm TGR inh -25%, HCV inhibitor -18%, VACV mCherry inh -10% and FMDV antiviral -25%.
For Cc1nc2ccccc2cc1OCc1ccc(Cl)cc1 the results were HCMV inh -75*, Sm TGR inh 7%, HCV inhibitor 7.1µM* and FMDV antiviral inconclusive.
Screening Cc1ccnc(NC(c2ccncc2)c2c(C)[nH]c3ccccc23)c1 (stereo unspecified) returned VACV Venus inh -4%, HCMV inh -21, Sm TGR inh 2µM*, HCV inhibitor 5%, VACV mCherry inh -6% and FMDV antiviral -19%.
Screening COCc1c(C(=O)N2CCC(c3ccccc3)CC2)cnn1-c1nccc(-c2cc(C)sc2C)n1 returned VACV Venus inh inconclusive, VACV mCherry inh 14µM* and FMDV antiviral 30%.
Screening Nc1cc(SCc2ccc([N+](=O)[O-])cc2)ncn1 returned VACV Venus inh -22%, HCMV inh 14, HCV inhibitor 7%, VACV mCherry inh -16% and FMDV antiviral -3%.
